# Experimental data from PubChem BioAssay AID1346378 (National Center for Advancing Translational Sciences (NCATS), 2018).
# In all, about 420,000 compounds went through this assay and about 540 (0.13%) were called active. This excerpt belongs to a sample that is enriched for actives. Values without a mark were called inactive. Cut-off read from the data, not from the text of the source: active = activity change below about -50%; inconclusive = mostly about -30% to -49%; inactive = weaker than that.
# Target: Phosphatidylinositol 4-kinase type 2-alpha (Homo sapiens) (UniProt Q9BTU6)
# Sequence (Q9BTU6 whole entry, looked up): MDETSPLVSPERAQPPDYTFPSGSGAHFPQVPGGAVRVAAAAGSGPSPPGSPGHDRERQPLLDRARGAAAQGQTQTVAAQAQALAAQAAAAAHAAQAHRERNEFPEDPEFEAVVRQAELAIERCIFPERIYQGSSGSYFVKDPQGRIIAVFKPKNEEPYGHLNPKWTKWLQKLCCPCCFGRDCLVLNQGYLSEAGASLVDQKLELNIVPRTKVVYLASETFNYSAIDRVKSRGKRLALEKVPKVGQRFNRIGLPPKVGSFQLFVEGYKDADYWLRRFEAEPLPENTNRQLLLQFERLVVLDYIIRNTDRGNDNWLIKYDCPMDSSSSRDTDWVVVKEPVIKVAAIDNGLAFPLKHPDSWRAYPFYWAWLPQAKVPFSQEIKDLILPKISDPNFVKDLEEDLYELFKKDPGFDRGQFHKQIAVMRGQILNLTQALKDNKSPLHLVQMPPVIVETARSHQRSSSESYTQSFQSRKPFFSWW
# Test: qHTS for small molecular inhibitors of PI4K2A
# Details: purified PI4K2A, ADP-Glo luminescence, 1 h; at 76.9 µM, active compounds read low
# From the text: The phosphatidylinositol 4-phosphate (PI4P) is emerging as a key regulator of lipid transfer in ER-membrane contact sites. The four different phosphatidylinositol 4-kinase (PI4K) enzymes generate PI4P in different membrane compartments supporting distinct cellular processes many of which are crucial for the maintenance of cellular integrity but also hijacked by intracellular pathogens. The goal of this screening project is to search for small molecular inhibitors of PI4K2A based on a high throughput screening strategy.The ADP-Glo assay was used as a starting point to develop a miniaturized version for HTS applications. To implement the HTS screen, the PI4K ADP-Glotrade mark Kinase assay (Promega, V9102) was miniaturized for the 1536-well format used at NCGC.
# For the robotic screening, the ADP-Glo assay using the ADP-Glotrade mark Kinase Assay kit from Promega was miniaturized and optimized on 1536-well white solid bottom plates (Greiner Bio-one). The substrate, 1.2 mM PI, prepared in the assay buffer (40mM Tris pH7.5, 20mM MgCl2, 1mM EGTA, 0.4% Triton X-100, 0.5mM DTT, 0.5mg/ml BSA) and PI4K2A enzyme, diluted also in the assay buffer to 4ug/mL, were dispensed onto the plates in equal volumes (1microl/well), pinned with 23 nL/well tested compounds or control followed by dispensation of 1microl/well 300microM ATP. The plates were incubated for one hour. Then, 2 µL/well of ADP-Glo reagent was added and incubated for 40 minutes. Next, 4microL/well of Kinase Detection Buffer was added to the plates and incubated for additional 40 minutes. All incubation steps were performed at ambient temperature. The resulting luminescence signal was measured on Viewlux plate reader (PerkinElmer). Adenosine, a partial non-specific inhibitor, was used as a positive control at 100microM final concentration to assess the assay's quality and plate-to-plate reproducibility. We also used "no enzyme" control to gauge the assay's maximal potential inhibition (IC100).
row,Structure (SMILES),"activity change, negative = inhibition"
1,CCc1ccc(NC(=O)CCS(=O)(=O)c2cc3c(cc2Cl)NC(=O)CO3)cc1,0.699%
2,O=C(Cn1ccc(=O)[nH]c1=O)Nc1ccc(C(=O)O)c(O)c1,-9.18%
3,CCOC(=O)c1[nH]c(C)c(CCC(=O)N2CCN(c3ccccc3)CC2)c1C,-2.94%
4,CCC(=O)Nc1cccc(-c2nc3cc(C)ccc3o2)c1,-9.07%
5,O=C(NCc1ccc(F)cc1)c1ccc(Cn2c(SCc3ccc(F)cc3)nc3cccnc32)cc1,-1.71%
6,CCc1ccc(NC(=O)c2cc(S(=O)(=O)NC3CCCCCC3)ccc2F)cc1,1.04%
7,COc1cccc(C(=O)c2cc3ccc(O)cc3oc2=O)c1,-61.7% (active)
8,CCOCCCNC(=O)c1c(NC(=O)Cc2coc3ccc(C)cc23)sc2c1CCC2,-1.23%
9,c1ccc(Cc2c(-c3ccco3)nc3c4ccccc4ccn23)cc1,-13.4%
10,Cn1c(=O)c2c(-c3ccccc3Br)n(Cc3ccccc3)cc2n(C)c1=O,-1.93%
11,Cc1cc(C)cc(OCC(=O)Nc2nc(-c3ccc(F)cc3)ns2)c1,-6.03%
12,O=S(=O)(NCCc1nnc2ccc(SCc3ccc(Cl)cc3Cl)nn12)c1ccccc1,1.68%
13,CCOc1ccc(NC(=O)Cn2cc(C(=O)c3ccc(C)cc3)c(=O)c3cc4c(cc32)OCCO4)cc1,-5.72%
14,CCOc1ccc(NC(=O)Cn2c(C)ccc(C#N)c2=O)cc1,1.57%
15,COc1ccc(-c2onc(C)c2C)cc1S(=O)(=O)NCCc1ccccc1,0.384%
16,O=C(OCC(O)CO)c1ccccc1Nc1ccnc2c(C(F)(F)F)cccc12 (stereo not given),0.766%
17,COc1ccc(Nc2ncc(C(=O)Nc3cc(C)ccc3OC)c3ccccc23)cc1,2.21%
18,CC(=O)Nc1ccc(NC(=O)c2cc3sccc3n2Cc2ccc(F)cc2)cc1,-0.493%
19,COc1cccc(C(=O)Nc2ccc(N3CCCC3)cc2)c1,-68.3% (active)
20,CCOc1cc(-c2nnc(SCC(=O)NC3CCCC3)nc2-c2ccc(OC)c(OCC)c2)ccc1OC,1.43%
21,Cc1ccc(Cc2c(-c3ccco3)nc3ccc(Cl)cn23)cc1,-30%
22,COc1ccc(/C=C/c2nc(C#N)c(NCc3ccc(F)cc3)o2)cc1OC,3.37%

row,Structure (SMILES),"activity change, negative = inhibition"
1,Cc1[nH][nH]c(=O)c1C(c1ccc(-c2ccc(Cl)cc2)o1)c1c(C)[nH][nH]c1=O,-14%
2,CCCC(=O)Nc1cc(C(=O)NCc2ccc(OC)cc2)ccc1S(=O)(=O)c1ccc(Cl)cc1,1.05%
3,O=C(Nc1ccccc1)c1ccc2c(c1)OCCCO2,-52.6% (active)
4,CCOc1ccc(C(NC(=O)c2cc(OC)c(OC)c(OC)c2)c2cc(Cl)c3cccnc3c2O)cc1 (stereo not given),-3.07%
5,CCc1ccc2ncc3c(-c4ccc(C)cc4)nn(CC(=O)NCc4ccccc4)c3c2c1,8.2%
6,COC(=O)CN1C(=O)CSc2ccc(S(=O)(=O)Nc3cc(C)ccc3C)cc21,-1.14%
7,CCN1CCN(C(=O)N[C@@H](C(=O)N[C@@H]2C(=O)N3[C@@H]2SC(C)(C)[C@H]3C(=O)O)c2ccccc2)C(=O)C1=O,2.58%
8,Cc1ccc2oc(=O)c3cnn(CC(=O)NCc4ccccc4Cl)c3c2c1,2.09%
9,Cc1cc(C)cc(-n2ccnc2SCC(=O)Nc2nc3ccccc3s2)c1,-3.54%
10,Cc1ccccc1OCc1nc2c3cnn(-c4ccccc4F)c3ncn2n1,-3.76%
11,COc1ccc(CCNC(=O)CCCn2c(=O)c3ccccc3n(Cc3ccc(F)cc3Cl)c2=O)cc1OC,1.26%
12,COc1ccc(OCCn2cc(C(=O)C3CCCCC3)c3ccccc32)cc1,-0.826%
13,CC(C)c1ccc(C2CC(=O)N3CN(C4CCCCC4)CSC3=C2C#N)cc1 (stereo not given),-15.6%
14,CCCCCn1c(=O)[nH]c2cc(C(=O)Nc3ccc(F)cc3)ccc2c1=O,3.49%
15,OCC1OC(n2cnc3c(N4CCCC4)ncnc32)C(O)C1O (stereo not given),-0.936%
16,CCOCCCn1c(SCC(=O)Nc2ccc(CC)cc2)nc2ccccc2c1=O,2.57%
17,O=C(O)c1ccc(-n2cccc2)cc1O,1.97%
18,CO/N=C(/C(=O)N[C@@H]1C(=O)N2C(C(=O)O)=C(Cn3nnc(C)n3)CS[C@H]12)c1csc(N)n1,-10.8%
19,COc1cc(OC)c(OC)cc1/C=C/c1nc2cc3ccccc3cc2c(=O)n1-c1ccc(F)c(Cl)c1,1.51%
20,Cc1ccc(CNC(=O)CSc2c(C)cnc3c2c(=O)n(C)c(=O)n3C)cc1,-1.23%
21,CCCCOCCOC(=O)c1cccnc1,0.377%
22,O=C(CC1C(=O)N(c2ccccc2)C(=O)N1CCc1cccs1)Nc1ccc(F)cc1 (stereo not given),3.68%

row,Structure (SMILES),"activity change, negative = inhibition"
1,COc1ccc(-c2cc(=O)oc3cc(OCC(=O)N[C@@H](Cc4c[nH]c5ccccc45)C(=O)O)ccc23)cc1,-51.9% (active)
2,CCOC(=O)c1ccc(-c2ccc(/C=C(\C#N)C(=O)Nc3ccc(OCC)cc3)o2)cc1,-0.67%
3,Cc1ccc(C(=O)COC(=O)C(Cc2c[nH]c3ccccc23)NC(=O)c2ccc(Br)cc2)cc1 (stereo not given),1.44%
4,COc1cccc(/C=N/NC(=O)C(=O)N2CCCC2)c1,-2.13%
5,CCCCN(C)CCCNC(=O)CN1N=C(c2ccc(OC)cc2)CCC1=O,-1.59%
6,COCCCN1CCC(NC(=O)c2cc(Cl)c(N)c3c2OCC3)CC1,-0.718%
7,CC1=NN(c2ccc(Cl)c(C(=O)O)c2)C(=O)/C1=C/c1ccc(-c2ccccc2[N+](=O)[O-])o1,-58.6% (active)
8,COc1ccc(-c2cn3c(n2)sc2cc(C(=O)Nc4ccccc4F)ccc23)cc1,-4.68%
9,Cc1nn2c(=O)cc(COC(=O)c3cccc(NC(=O)COc4ccccc4Cl)c3)nc2s1,3.91%
10,CCOc1ccc(NC(=O)c2ccc(NC(=O)COC(=O)c3ccc(NC(=O)CC#N)cc3)cc2)cc1,-84.7% (active)
11,COc1ccc(Cl)cc1NC(=O)CSc1nc(=O)[nH]c2c1CCCC2,3.81%
12,CCOCCn1ccc2c(OCC(=O)NCc3ccc(C)cc3)cccc2c1=O,-5.41%
13,O=C(C1CC1)N1CCc2cc(Br)cc(S(=O)(=O)N3CCN(c4ccccc4F)CC3)c21,-2.46%
14,CCC(C(=O)Nc1cccc(-c2nc3cccnc3s2)c1C)c1ccccc1 (stereo not given),6.98%
15,CCC(=O)Nc1ccc2nc(SCC(=O)N3CCc4ccccc43)sc2c1,-5.07%
16,CSc1ccccc1-c1nnc(NC(=O)c2ccc3c(c2)OCCO3)o1,3.71%
17,COc1ccc2c(c1)c(C(=O)N/N=C/c1cccs1)c(C)n2C,-1.53%
18,COc1cc(C(=O)OC2CCOC2=O)c([N+](=O)[O-])cc1OC (stereo not given),0.815%
19,COc1cc(C(=O)N2CCN(c3ccc(Nc4ccc(C)cc4)nn3)CC2)cc(OC)c1OC,1.58%
20,CCC(=O)Nc1ccccc1-c1nc2ccccc2n(CC(=O)Nc2ccc(C)c(C)c2)c1=O,0.486%
21,CCOc1ccc(NC(=O)N(CC(C)C)CC(C)C)cc1,7.41%
22,COc1cccc(NC(=O)CN2C(=O)c3ccccc3Sc3ncccc32)c1,0.541%

row,Structure (SMILES),"activity change, negative = inhibition"
1,CCN1CCN(CCCNC(=O)c2ccc3c(c2)sc2nc(-c4ccc(OC)cc4)cn23)CC1,-72.4% (active)
2,CC1(C)O[C@@H]2[C@H](O1)[C@@H](CO)O[C@H]2n1c(N2CCCCC2)nc2c(N)ncnc21,-54.5% (active)
3,CCC(=O)N1CCc2cc(S(=O)(=O)NC(C(=O)NCCc3ccc(C)cc3)C(C)C)ccc21 (stereo not given),-3.91%
4,O=C(Oc1ccc(-c2nc(-c3ccccn3)no2)cc1)c1ccccc1,-59.2% (active)
5,CCCCOc1ccc(CNC(=O)c2ccc3c(c2)N(C)C(=O)C2CCCCN32)cc1 (stereo not given),1.06%
6,COc1cc(C(=O)Nc2ccc(-n3c(C)nc4ccccc4c3=O)cc2)cc(OC)c1OC,6.04%
7,CCCn1c2ccccc2c2cnn(CC(=O)N(CC)c3cc(C)ccc3C)c(=O)c21,-0.786%
8,Cc1cccc(-c2nnc(SCC(=O)N3CCCc4ccccc43)o2)c1,1.17%
9,COc1ccc(OC)c(NC(=O)CSc2nc3ccccc3nc2N2CCCCC2)c1,3.46%
10,CC(C)Oc1ccc(/C=N/NC(=O)c2nnn(-c3nonc3N)c2CN(C)C2CCCCC2)cc1,-0.0382%
11,COc1ccc(OC)c(NC(=O)C2CCCN(S(=O)(=O)c3ccc4c(c3)CCCC(=O)N4)C2)c1 (stereo not given),-2.64%
12,Cc1cc2oc(C(=O)N(Cc3ccc(Cl)cc3)Cc3ccco3)c(C)c2cc1Cl,-5.36%
13,CC(C)(C)c1ccc(C(=O)NCC(c2ccc(Cl)cc2)N2CCOCC2)cc1 (stereo not given),1.67%
14,O=C(OC1CCOC1=O)c1ccc(-c2nc3ccccc3s2)s1 (stereo not given),-52.4% (active)
15,O=C(OCc1ccccc1)c1ccc(O)cc1,-0.636%
16,CC(=O)/C(C)=N/O,-0.649%
17,Nc1ccc2nc3c(=O)[nH]c(=S)[nH]c3nc2c1,-58.2% (active)
18,CCCn1ccc2c(OCC(=O)NCc3ccc(F)cc3)cccc2c1=O,1.12%
19,O=C(c1ccc2c(c1)N(Cc1ccccc1)C(=O)c1ccccc1S2(=O)=O)N1CCC(Cc2ccccc2)CC1,-3.09%
